High-throughput results: PubChem, several laboratories
LGR2 antag: Drosophila LGR2 receptor signaling inhibition. HEK293 LGR2, CRE-luciferase, bursicon-stimulated, 4 h. inhibition, % at 9.99 µM. actives 0.35% (n = 380,000);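 active means drop in luminescence signal, shown as inhibition above about 50% in the replicate tests, limit read from the data, passing the limit was not always enough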;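 further: agonist challenge used bursicon conditioned medium at about half maximal strength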
EWS-Fli block: EWS/Fli transcriptional activity inhibition | AID 651661 | actives 0.67% (n = 350,000) | inhibition, % at 12.6 µM | A673 NR0B1-luciferase reporter, viability-normalised;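 active means mean inhibition of at least 50% after viability correction, with every replicate also passing that limit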;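 further: firefly luciferase signal divided by Alamar Blue viability fluorescence both relative to DMSO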
CF NFkB block: inhibitors of cystic fibrosis induced NF-kB. actives 0.86% (n = 360,000). KKLEB NF-kB-GFP reporter, PAF-induced, GFP fluorescence overnight. inhibition, % at 5 µM;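 active means at least 50% inhibition at 5 µM, scaled per plate between neutral and stimulator controls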;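 further: PAF is a Pseudomonas aeruginosa culture filtrate used as stimulus; plate controls were PAF-stimulated DMSO wells for no effect and unstimulated DMSO wells for full effect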
TWEAK Fn14 block: TWEAK-Fn14 signaling inhibition; TWEAK-stimulated Fn14 reporter cells, luciferase luminescence, 8 h; inhibition, % at 10 µM; actives 2% (n = 360,000); in the data active means inhibition above about 50%
KKLEB cytotox: reduces viability of KKLEB cystic fibrosis airway cells; KKLEB CF airway cells viability, ATPlite luminescence, overnight; stronger effect = lower value; cells stimulated with P. aeruginosa culture filtrate; activity change (cytotoxicity), % at 5 µM; actives 0.36% (n = 360,000);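 active means corrected activity change at or below -50% at 5 µM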
TROY NFkB inh: TROY signaling inhibition; Q293 LMP1-TROYcd NF-kB luciferase reporter, 4 h; inhibition, % at 10 µM; actives 0.98% (n = 360,000); AID 1347056;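 active means compounds whose plate-normalised and pattern-corrected inhibition of the luciferase reporter signal at the single screening dose is 50% or more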
DNA binder FP: small molecule DNA binding by fluorescence polarization; shares compounds with EWS-Fli block; salmon sperm DNA acridine orange fluorescence polarization; AC35, µM (titrated, usually from 68 µM), for the others: top-dose activity change, negative = DNA binding; actives 2% (n = 640); AID 720586;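 active means fitted curve reaches a 35% signal fall AC35 below twice the sample's top valid tested dose, actives reach about 48 µM in these data; inactive means the rest, including activity in the rising direction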;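 further: lower polarization ratio signals compound binding to DNA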
Numbers without * were called inactive; x = no result given; ! = a repeat was not active. Most compounds without a hit are left out; they make up all but 2.6% or so of the library.

SMILES | LGR2 antag | EWS-Fli block | CF NFkB block | TWEAK Fn14 block | KKLEB cytotox | TROY NFkB inh | DNA binder FP
O=C(c1ccccc1)C(c1ccccc1)c1ccccc1 | -4 | -2 | -9 | 15 | 6 | 0 | x
C[C@H](CO)N1C[C@H](C)[C@H](CN(C)Cc2ccc(Oc3ccccc3)cc2)Oc2ccc(NC(=O)Cn3cnnn3)cc2CC1=O | -1 | 54* | x | x | x | x | -1%
COc1cccc(S(=O)(=O)Nc2ccc3c(c2)[C@H]2C[C@H](CC(=O)NCc4ccc(Cl)cc4)O[C@@H](CO)[C@H]2O3)c1 | -1 | 3 | x | x | x | x | x
COc1ccc(NS(=O)(=O)c2cc(NC(=O)CNC(=O)c3cccc(OC)c3)ccc2C)cc1 | -8 | 63* | -24 | -14 | -1 | -12 | 2%
O=C(Nc1ccc2oc(-c3cccnc3)nc2c1)c1ccc(Br)o1 | 17 | x | -7 | 1 | 14 | x | x
COC(=O)C[C@@H]1CC[C@@H]2[C@H](COc3ccc(NC(=O)Nc4ccc(C#N)cc4)cc3C(=O)N2C)O1 | 0 | 53* | x | x | x | x | -2%
Cc1ccc(C(C)C)c(OCc2ccc(C(=O)N/N=C/c3ccc(O)cc3O)cc2)c1 | x | 63* | 14 | 27 | -10 | -7 | 13%
Cc1cccc(C(=O)NCC(=O)NC(C)CCc2ccccc2)c1 (stereo unspecified) | -3 | 5 | -18 | 14 | 8 | 1 | x
COc1ccc(/C(C)=N/NC2=NCCN2)cc1Cl | 2 | -5 | 1 | 9 | 7 | -9 | x
CCc1cccc2c(C(=O)CN3C(=O)NC4(CCCCC4)C3=O)c[nH]c12 | -3 | 51* | 16 | -55 | -4 | -43 | 9%
O=C(CN1CCOCC1)Nc1nc(-c2ccccc2)cs1 | 15 | -2 | -11 | 23 | 1 | 5 | x
O=C(C[C@@H]1CC[C@@H]2[C@H](COC[C@@H](O)CN2S(=O)(=O)c2ccc(F)cc2)O1)NCc1ccc(Cl)c(Cl)c1 | 19 | 76* | x | x | x | x | -16%
C[C@@H]1CN([C@H](C)CO)C(=O)c2cc(-c3ccccc3)cnc2O[C@@H]1CN(C)C(=O)NC1CCCC1 | 3 | 2 | x | x | x | x | x
CCOc1ccc(N=Nc2ccc(O)c3ncccc23)cc1 | -1 | 58* | -38 | -52 | 7 | -9 | -8%
Cc1ccccc1N=CC1=C(O)c2ccccc2C1=O | 101* | 77* | -43 | 106* | -60* | 78* | -11%
COc1cc(-c2noc(C)c2C#Cc2nccn2C)cc(OC)c1OC | -6 | 52* | -5 | -4 | -20 | -11 | -9%
O=C(N[C@@H]1CC[C@@H](CCNC(=O)C2CCCC2)O[C@H]1CO)c1ccccn1 | -11 | -5 | x | x | x | x | x
O=C(C1CC1)N1C[C@@H]2N[C@H](C1)C2c1ccc(/C=C/c2ccccc2)cc1 (stereo partly specified) | 3 | 53*! | x | x | x | x | 5%
C#CCOCCOCCOCCNc1nc(N2CCN(C(=O)CCCCCCCCCCNC(=O)Cn3cc(C[C@@H](C)O)nn3)CC2)nc(N2CCN(C(=O)CCCCCCCCCCNC(=O)[C@H](CO)n3cc(CCCSC)nn3)CC2)n1 | -9 | 58* | 4 | 40 | -8 | -27 | 12%
COC(=O)C[C@@H]1CC[C@@H]2[C@H](COc3ccc(NC(=O)c4cccc(Cl)c4)cc3C(=O)N2C)O1 | 26 | 69* | x | x | x | x | -7%
O=C1CCC2S/C(=C/Nc3ccc(C(F)(F)F)cc3)C(=O)N12 (stereo unspecified) | -33 | 86* | -4 | 86* | 5 | -37 | -1%
Cc1ccc(-c2csc3ncnc(N4CCN(C(=O)c5ccco5)CC4)c23)cc1 | 1 | 3 | 22 | 11 | -6 | 5 | x
CN1C/C(=C/c2ccsc2)C(=O)/C(=C/c2ccsc2)C1 | 8 | 61* | -39 | 25 | 8 | -5 | -13%
CC1(C)CC(=O)c2sc(NC(=O)C(C)(C)C)nc2C1 | -37 | -43 | 6 | -5 | -12 | -40 | x
CC(C)(C)C(=O)Nc1ccc(N=Nc2ccccc2)cc1 | 72* | 59* | -16 | 4 | -39 | 83* | -5%
SMILES | LGR2 antag | EWS-Fli block | CF NFkB block | TWEAK Fn14 block | KKLEB cytotox | TROY NFkB inh | DNA binder FP
c1ccc(-c2ccc([C@H]3[C@H]4CNC[C@@H]3N4Cc3cc(-c4ccccc4)on3)cc2)cc1 | -13 | 58* | x | x | x | x | -13%
Cc1ccccc1-c1nnc(SCC(=O)Nc2ccc3c(c2)OCCO3)n1N | -5 | x | 15 | 9 | -4 | -2 | x
C[C@@H]1CN([C@@H](C)CO)C(=O)c2cc(NS(=O)(=O)c3ccc(Cl)cc3)ccc2O[C@@H]1CN(C)Cc1ccc(C(=O)Nc2ccccc2N)cc1 | 6 | 53* | x | x | x | x | -2%
O=[N+]([O-])c1ccc(/C=N/Nc2ncccc2[N+](=O)[O-])s1 | -30 | -66 | -5 | 11 | -1 | -21 | x
COc1ccccc1-c1cnc2c(c1)C(=O)N([C@@H](C)CO)C[C@H](C)[C@@H](CN(C)C(=O)c1cccnc1)O2 | 11 | -6 | x | x | x | x | x
C[C@@H]1CN([C@@H](C)CO)C(=O)c2cccc(NS(=O)(=O)c3ccc(F)cc3)c2O[C@@H]1CN(C)Cc1ccc(C(=O)Nc2ccccc2N)cc1 | -4 | 55* | x | x | x | x | -8%
COC(=O)C[C@@H]1CC[C@@H]2[C@H](COc3ccc(NC(=O)c4cc(F)cc(F)c4)cc3C(=O)N2C)O1 | -17 | 61* | x | x | x | x | -5%
C[C@H]1CN([C@@H](C)CO)S(=O)(=O)c2ccc(C3=CCCC3)cc2O[C@@H]1CN(C)C(=O)C1CCOCC1 | -3 | 5 | x | x | x | x | x
COc1cc2c(cc1NC(=O)CN(C)Cc1ccc(OC)c(OC)c1)oc1ccccc12 | -8 | 53* | 20 | 38 | -26 | 24 | -6%
CCOc1ccc2nc(NC3=NC(c4ccc(OC)cc4)CC(=O)N3)nc(C)c2c1 (stereo unspecified) | 20 | 57* | 11 | -37 | -16 | -10 | -1%
CCN(CC)c1ccc(C2NC(=O)c3ccccc3N2)cc1 (stereo unspecified) | 88* | 62* | -11 | 95* | -80* | 77* | 6%
CCOC(=O)c1c(C)c(C(=O)Nc2ccc3c(c2)OCO3)c(C)n1C | 0 | x | 0 | -29 | 5 | -30 | x
O=C(Nc1ccc(Br)cc1)c1ccc(F)c(S(=O)(=O)N2CCN(c3ccccn3)CC2)c1 | 8 | 59* | 20 | 53* | 8 | 33 | -6%
CO[C@H]1CN(C)C(=O)c2cc(NC(=O)NC(C)C)ccc2OC[C@H](C)N(Cc2ccc(-c3ccccn3)cc2)C[C@@H]1C | 47 | 51* | x | x | x | x | 12%
C[C@@H]1CN([C@H](C)CO)C(=O)c2cc(NC(=O)c3ccncc3)ccc2O[C@@H](C)CCCCO[C@H]1CN(C)C(=O)Nc1ccc(F)cc1 | -10 | -3 | x | x | x | x | x
C/C(=C\c1ccccc1)C(=O)N1CCC=CC1=O | x | 55* | x | x | x | x | -3%
